This is part of a sample that, as a whole, favours compounds with a hit. Of some 83,000 tested, about 20% had one in any assay.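 Single-dose data. Exposure time 48 hours. Values below 10 considered active.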 The source made the active and inactive calls.

One assay relates to SF-295 CNS. In words: NCI-60 one-dose screen, 48 h (100 = growth as untreated, 0 = no growth, -100 = all killed). The settings on record: 10 µM unless noted.
On to `O=C1/C(=C/c2ccccc2)SC(=Nc2ccccc2)N1Nc1ccccc1`, for which the growth is 16.2% (inactive).
Same read-out and setting: to `COc1cnc2c(c1)C(=O)c1c-2n(CCCNC(C)C)c(=O)c2cc(Cl)ccc12` belongs -77.3% (active); to `CCSCC1CC(O)(c2ccccc2)C(c2ccccc2)C(c2ccc(F)cc2)O1` (stereo not drawn), -22.4% (active).
Regarding `CN1C(=O)C(C2=NNC(c3ccccc3C(=O)O)C2)C(=O)N(C)C1=O` (stereo not drawn), the growth was 101% (inactive).
In the case of `NC(N)=NC1CCCCC1`, the growth is 120% (inactive).
On the same count and under the same terms, next, `COc1ccc(C(=O)OC2C(OC3C(O)COC(O[C@H]4C[C@H]5[C@@H]6CC=C7C[C@@H](O)CC[C@]7(C)[C@H]6CC[C@]5(C)[C@H]4[C@H](C)C(=O)CCC(C)C)C3OC(C)=O)OCC(O)C2O)cc1` (stereo partly drawn): -64.5% (active); `CC(C)(C)c1ccc(OC(=O)Nc2ccccc2)cc1`: 103% (inactive); `CN1C2CCC1/C(=C\c1ccc(F)cc1)C(=O)/C2=C/c1ccc(F)cc1`: 72% (inactive).
As for `CCCCOC(=O)c1cc(O)c(O)c(O)c1`, the growth is 102% (inactive).
With `CCOC(=O)C1OC2(CCCC2)OC1C(=O)OCC` (stereo not drawn), the growth is 126% (inactive).
In the case of `O=C(Nc1cccc(-n2ccc3c(NC(=O)c4ccccc4)nccc32)c1)c1ccc(N2CCOCC2)c(C(F)(F)F)c1`, the growth is -15.4% (active).
For the compound `CCN(CC)CCCC(C)Nc1c(-c2ccccc2)cnc2cc(Cl)ccc12` (stereo not drawn), the growth is 86.5% (inactive).
Still for that read-out and setting: next, `O=C1C=CN2C(=O)CC=CC2[C@@H]1O` (stereo partly drawn): 116% (inactive).
In the case of `CC(=O)O[C@@H]1CC2C(C)(C)CCCC2(C)C2=C1C(=O)C(C(C)C)=CC2=O` (stereo partly drawn), the growth was -34.1% (active).
Regarding `O=C(Nc1ccc(-n2ccc3c(NC(=O)c4ccccc4)nccc32)cc1)c1ccc(N2CCOCC2)c(C(F)(F)F)c1`, the growth is -7.34% (active).
With `COc1cc(/C=C/c2cc(/C=C/c3ccc(O)c(OC)c3)n(C(=O)Nc3ccc(F)c(Cl)c3)n2)ccc1O`, the growth is -55.3% (active).
The same measure, in the same setting: to `COc1cc(OC)c2sc(-c3ccc(-n4cncc4-c4ccc(OC)c(N)c4)cc3)nc2c1` belongs 69.4% (inactive); to `COc1ccc(C2=NNC(c3ccc(Oc4nc5c(c(=O)n(C)c(=O)n5C)n4C)c(OC)c3)C2)cc1` (stereo not drawn), 88.9% (inactive); to `NS(=O)(=O)c1ccc(CCn2c(SCC(=O)N/N=C/c3cccnc3)nc3ccccc3c2=O)cc1`, 85.7% (inactive).
As for `O=C(NNC(=O)c1cccc(Cl)c1)c1ccccc1`, the growth was 106% (inactive).
Still for that read-out and setting: to `N=c1nc(N2CCCCC2)cc(N)n1O` belongs 103% (inactive); to `Cc1ccc(C)c(NC(=O)c2sc3c(=O)[nH]cnc3c2C)c1`, 73.3% (inactive).
Take `C=CCOC(=O)C1=C(C)NC2=C(C(=O)CCC2)C1c1ccc(F)cc1` (stereo not drawn): the growth was 102% (inactive).
Regarding `COc1ccc(-c2cnc(-c3ccncc3-c3cccc(OC)c3)o2)cc1`, the growth is -8.54% (active).
For the compound `O=C(Nc1ccncc1)C(=O)c1cn(S(=O)(=O)c2cccc(Cl)c2F)c2ccccc12`, the growth is 67.9% (inactive).
On the same count and under the same terms, to `Cc1ccccc1Nc1n[nH]c(Cc2ccccc2)n1` belongs 103% (inactive); to `Oc1ccccc1-c1nnc(COc2ccc(Cl)cc2Cl)o1`, 47.4% (inactive); to `CS(=O)(=O)c1ccc(C(=O)N/N=C/c2ccccc2O)cc1`, 38% (inactive).
As for `CCCCCCCCCCCCCCCCCC(=O)OCCCCCCCCCCCCC`, the growth was 117% (inactive).
Still for that read-out and setting: to `COc1cc(C2CC(c3ccc(C)cc3)=NN2C=O)ccc1Oc1nc2c(c(=O)n(C)c(=O)n2C)n1C` (stereo not drawn) belongs 69.8% (inactive); to `COc1cc(C2CC(c3ccccc3)=NN2C=O)ccc1Oc1ccnc2cc(Cl)ccc12` (stereo not drawn), 43.3% (inactive); to `NC(N)=N/N=C/c1ccc(Cl)cc1`, 81.9% (inactive).
Take `O=c1c2cc(Cl)ccc2oc2ccc(OCCCCCN3CCCCC3)cc12`: the growth was 75.5% (inactive).
Still for that read-out and setting: next, `COc1cc(Cl)cc(-c2nn(C(=O)NCCN3CCOCC3)cc2-c2ccncc2)c1`: 52.7% (inactive); `COc1ccc2nc3ccccc3c(NCc3ccc(Cl)cc3)c2c1`: 25.8% (inactive); `CN1C(=O)N(C)C2C1NN=c1s/c(=C\c3ccc(C(F)(F)F)cc3)c(=O)n12` (stereo not drawn): 10.4% (inactive).
On the same count and under the same terms, to `C=C1C(=O)O[C@H]2[C@H]1CC/C(COC(=O)NCc1cn(C)c3ccccc13)=C\CC[C@@]1(C)O[C@@H]21` belongs 63.2% (inactive); to `c1csc(-c2cnc3nonc3n2)c1`, 101% (inactive); to `Nc1nc(NC2CC2)cc(-c2cccc(Cl)c2Cl)n1`, 55.7% (inactive).

A further assay concerns SF-539 CNS. The description is as above. Conditions: 10 µM unless noted.
Regarding `O=C1/C(=C/c2ccccc2)SC(=Nc2ccccc2)N1Nc1ccccc1`, the growth was 5.85% (active).
The same measure, in the same setting: to `COc1cnc2c(c1)C(=O)c1c-2n(CCCNC(C)C)c(=O)c2cc(Cl)ccc12` belongs -97.3% (active); to `CCSCC1CC(O)(c2ccccc2)C(c2ccccc2)C(c2ccc(F)cc2)O1` (stereo not drawn), 4.38% (active); to `CN1C(=O)C(C2=NNC(c3ccccc3C(=O)O)C2)C(=O)N(C)C1=O` (stereo not drawn), 108% (inactive).
Same read-out and setting: to `NC(N)=NC1CCCCC1` belongs 105% (inactive).
On the same count and under the same terms, next, `COc1ccc(C(=O)OC2C(OC3C(O)COC(O[C@H]4C[C@H]5[C@@H]6CC=C7C[C@@H](O)CC[C@]7(C)[C@H]6CC[C@]5(C)[C@H]4[C@H](C)C(=O)CCC(C)C)C3OC(C)=O)OCC(O)C2O)cc1` (stereo partly drawn): -69.8% (active); `CC(C)(C)c1ccc(OC(=O)Nc2ccccc2)cc1`: 90.5% (inactive).
Take `CN1C2CCC1/C(=C\c1ccc(F)cc1)C(=O)/C2=C/c1ccc(F)cc1`: the growth was 73.6% (inactive).
As to `CCCCOC(=O)c1cc(O)c(O)c(O)c1`, the growth is 48.5% (inactive).
The same measure, in the same setting: next, `CCOC(=O)C1OC2(CCCC2)OC1C(=O)OCC` (stereo not drawn): 114% (inactive); `O=C(Nc1cccc(-n2ccc3c(NC(=O)c4ccccc4)nccc32)c1)c1ccc(N2CCOCC2)c(C(F)(F)F)c1`: 11.9% (inactive).
The same measure, in the same setting: to `CCN(CC)CCCC(C)Nc1c(-c2ccccc2)cnc2cc(Cl)ccc12` (stereo not drawn) belongs 83.2% (inactive); to `O=C1C=CN2C(=O)CC=CC2[C@@H]1O` (stereo partly drawn), 104% (inactive); to `CC(=O)O[C@@H]1CC2C(C)(C)CCCC2(C)C2=C1C(=O)C(C(C)C)=CC2=O` (stereo partly drawn), -39.3% (active).
Same read-out and setting: to `O=C(Nc1ccc(-n2ccc3c(NC(=O)c4ccccc4)nccc32)cc1)c1ccc(N2CCOCC2)c(C(F)(F)F)c1` belongs 22.6% (inactive); to `COc1cc(/C=C/c2cc(/C=C/c3ccc(O)c(OC)c3)n(C(=O)Nc3ccc(F)c(Cl)c3)n2)ccc1O`, -16.6% (active).
As to `COc1cc(OC)c2sc(-c3ccc(-n4cncc4-c4ccc(OC)c(N)c4)cc3)nc2c1`, the growth is 84.1% (inactive).
Still for that read-out and setting: next, `COc1ccc(C2=NNC(c3ccc(Oc4nc5c(c(=O)n(C)c(=O)n5C)n4C)c(OC)c3)C2)cc1` (stereo not drawn): 97.8% (inactive); `NS(=O)(=O)c1ccc(CCn2c(SCC(=O)N/N=C/c3cccnc3)nc3ccccc3c2=O)cc1`: 104% (inactive); `O=C(NNC(=O)c1cccc(Cl)c1)c1ccccc1`: 107% (inactive).
On the same count and under the same terms, to `N=c1nc(N2CCCCC2)cc(N)n1O` belongs 116% (inactive).
On the same count and under the same terms, next, `Cc1ccc(C)c(NC(=O)c2sc3c(=O)[nH]cnc3c2C)c1`: 94.2% (inactive); `C=CCOC(=O)C1=C(C)NC2=C(C(=O)CCC2)C1c1ccc(F)cc1` (stereo not drawn): 102% (inactive); `COc1ccc(-c2cnc(-c3ccncc3-c3cccc(OC)c3)o2)cc1`: -0.0741% (active).
As to `O=C(Nc1ccncc1)C(=O)c1cn(S(=O)(=O)c2cccc(Cl)c2F)c2ccccc12`, the growth was 83.2% (inactive).
Consider `Cc1ccccc1Nc1n[nH]c(Cc2ccccc2)n1`, for which the growth is 107% (inactive).
For `Oc1ccccc1-c1nnc(COc2ccc(Cl)cc2Cl)o1`, the growth is 52.1% (inactive).
For `CS(=O)(=O)c1ccc(C(=O)N/N=C/c2ccccc2O)cc1`, the growth is 55.3% (inactive).
Regarding `CCCCCCCCCCCCCCCCCC(=O)OCCCCCCCCCCCCC`, the growth was 101% (inactive).
`COc1cc(C2CC(c3ccc(C)cc3)=NN2C=O)ccc1Oc1nc2c(c(=O)n(C)c(=O)n2C)n1C` (stereo not drawn): the growth is 116% (inactive).
With `COc1cc(C2CC(c3ccccc3)=NN2C=O)ccc1Oc1ccnc2cc(Cl)ccc12` (stereo not drawn), the growth was 79.8% (inactive).
The same measure, in the same setting: next, `NC(N)=N/N=C/c1ccc(Cl)cc1`: 99.1% (inactive); `O=c1c2cc(Cl)ccc2oc2ccc(OCCCCCN3CCCCC3)cc12`: 58.3% (inactive); `COc1cc(Cl)cc(-c2nn(C(=O)NCCN3CCOCC3)cc2-c2ccncc2)c1`: 68.4% (inactive).
Same read-out and setting: next, `COc1ccc2nc3ccccc3c(NCc3ccc(Cl)cc3)c2c1`: -5.77% (active); `CN1C(=O)N(C)C2C1NN=c1s/c(=C\c3ccc(C(F)(F)F)cc3)c(=O)n12` (stereo not drawn): 3.31% (active).
The same measure, in the same setting: next, `C=C1C(=O)O[C@H]2[C@H]1CC/C(COC(=O)NCc1cn(C)c3ccccc13)=C\CC[C@@]1(C)O[C@@H]21`: -34.6% (active); `c1csc(-c2cnc3nonc3n2)c1`: 96.8% (inactive).
On to `Nc1nc(NC2CC2)cc(-c2cccc(Cl)c2Cl)n1`, for which the growth is 55.7% (inactive).

The record behind these values is PubChem BioAssay (NCI).
